Over roughly 24,000 sequences, “enrichment r” has its median near 0.99; the highest 2% begin near 3.7. This excerpt belongs to a sample that is enriched for the highest values.
T1: UNK ZnF1-3 (human, UniProt Q9C0B0 31-174)
T1 sequence: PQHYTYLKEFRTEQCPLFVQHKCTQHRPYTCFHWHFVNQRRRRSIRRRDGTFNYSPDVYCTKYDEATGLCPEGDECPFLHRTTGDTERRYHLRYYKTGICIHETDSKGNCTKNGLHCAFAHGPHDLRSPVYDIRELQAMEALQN

B1: 23644147_23644267_867_3pUTR_ENSMUSG00000028986_ENSMUST00000030841|mouse|control|control (ssRNA)
RNA: GGGAGUUCUACAGUCCGACGAUCUUGAAUAAGUGGUUCAGCUUGUACUGUUUUACUUAGGAAAUUCUUCGAUAUAAGAGGAAACCUGACUUUAGCAAGGAUAUCAACCAUGAAUGGCUGGCGGUUAGGCUCAUCAUAUUUCAACAACAGAGGAUUGAGCAUCA
B2: chr2:25965407:25965408:-_ENSG00000143970_ENST00000336112|hu_mus|motif|central (ssRNA)
RNA: GGGAGUUCUACAGUCCGACGAUCAUGUGCUGCCGGAAUAAAAUCUCUAGGCAGGCUCUUUUCAUCAGAUGCUUGGCCUCGGGAGAAUAUGUAAUUCUCCUGGCCUAAAGUGGUUUGCUCACUCACUGGUGCCUCAGUCUUACCCAACAGAGGAUUGAGCAUCA
B3: 82834861_82834981_3494_CDS_ENSG00000038427_ENST00000343200|human|control|control (ssRNA)
RNA: GGGAGUUCUACAGUCCGACGAUCUUCAUUGACAGUACCCACUUCUCCCAAUCCUUCGUCGAUAAUGGAGGAAGCUGUACCAGAAAACUUUUGCACAGCACUGGGAAGCACUGGAACAACAGAGCUGCUGACUGUGACCAGUUGCAACAGAGGAUUGAGCAUCA
B4: chr14:70842435:70842436:-_ENSG00000213463_ENST00000256366|hu_hu|motif|central (ssRNA)
RNA: GGGAGUUCUACAGUCCGACGAUCCUGCACCUGUAACCUGUGCUGCACUCUCAGAGACACAGCAUAGCCUGCAUUACGAAAGAGGUCGGCAGCAUCCUGGUGCAGCAGGUUCUUUAGGUCUUGGCCAUUUACCGAAAGGAUCUUCAACAGAGGAUUGAGCAUCA
B5: chr6:13622506:13622507:-_ENSG00000010017_ENST00000011619|hu_mus|FALSE|FALSE (ssRNA)
RNA: GGGAGUUCUACAGUCCGACGAUCAGGAAGCAAUGUAAAGCGACAAAAACCUGUCCCCAGUACAUAAUUAAAAAAAAAUCUAAAUUUCAAAUCAGCAGAGCCGGUCUACUUCCAUGUUGACUGUUUGCCACAAUGUGAGUGUGACAACAGAGGAUUGAGCAUCA
B6: chr1:109605286:109605287:-_ENSG00000197780_ENST00000461096|hu_mus|hu_hu_hu_mus_True|8_88 (ssRNA)
RNA: GGGAGUUCUACAGUCCGACGAUCAAGUUUCAGAGUAACAUUCAGUAUACUUAAAUCAUGCAAUUAUCCUUAUUAUAAGCUAAGCAGAAUAAUAAUUUAAUACCGUAAGUGAACUACACACAAAGCCGUGUAUUCAGAAAUGGUCAACAGAGGAUUGAGCAUCA
B7: chr10:111893621:111893622:+_ENSG00000148700_ENST00000277900|hu_hu|FALSE|FALSE (ssRNA)
RNA: GGGAGUUCUACAGUCCGACGAUCUAAUUCAGACAGAUAGCUGUUUAUGGUGAAUUAUAAUAAUACUUCAUGAGGGCAGAGCUAAUUAAAACUAGUAAUUGCUUAAAAUUCAAAGCCAUUUCUGGACAUAUAAAAUGAGAGAUGCAACAGAGGAUUGAGCAUCA

Molecular target: T1, UNK ZnF1-3
Test: nsRBNS (natural sequence RNA bind-n-seq); RBNS binding buffer (assumed for nsRBNS): 25 mM Tris pH 7.5, 150 mM KCl, 3 mM MgCl2, 0.01% Triton X-100, 500 ug/ml BSA, 20 U/ml SUPERase-In, 4 C; UNK is unkempt and MSI1 is Musashi-1; names of the RNAs are library labels; protein concentration not given here; high values mean tight binding

Row | Binder | binding signal [enrichment R]
1 | B1 | 0.91
2 | B2 | 0.714
3 | B3 | 0.912
4 | B4 | 0.468
5 | B5 | 2.67
6 | B6 | 0.504
7 | B7 | 5.27
